Measurements taken from PubChem BioAssay (NCI).
“And” between values parts separate entries of the source, which are not always exact repeats. Equal values may be shown once. About 83,000 compounds went through this panel and 20% of them were active in at least one assay; those are over-represented in the sample as a whole.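 Activity criterion: percent growth below 10, measured after cells in 96-well plates were exposed to a single compound concentration for 48 hours.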 The source made the active and inactive calls.

How the values were obtained:
Experiment in all cases: NCI-60 one-dose screen, 48 h (100 = growth as untreated, 0 = no growth, -100 = all killed)
Conditions in all cases: 10 µM unless noted
T-47D breast = system: T-47D breast
BT-549 breast = system: BT-549 breast
MDA-MB-435 melanoma = system: MDA-MB-435 melanoma
SW-620 colon = system: SW-620 colon
MCF7 breast = system: MCF7 breast
HCT-116 colon = system: HCT-116 colon
HCC-2998 colon = system: HCC-2998 colon
KM12 colon = system: KM12 colon

Measured: growth

CCOC(=O)C(CNc1ccccc1)C(=O)OCC
inactive: T-47D breast 105% | BT-549 breast 104% | MDA-MB-435 melanoma 108% | SW-620 colon 104% | MCF7 breast 99.5% | HCT-116 colon 104% | HCC-2998 colon 102% | KM12 colon 106%

CCN(CC)CCCC(C)N(Cc1ccccc1)CC(O)c1ccc(Cl)cc1 (stereo unspecified)
inactive: T-47D breast 94.5% and 91.3% | BT-549 breast 110% and 102% | MDA-MB-435 melanoma 116% and 107% | SW-620 colon 98.8% and 113% | MCF7 breast 105% and 99.3% | HCT-116 colon 102% and 100% | KM12 colon 103% and 101%

O=Nc1ccc(O)cc1
inactive: T-47D breast 87.5% and 85.2% | BT-549 breast 83% | MDA-MB-435 melanoma 104% and 108% | SW-620 colon 86.1% and 94.1% | MCF7 breast 84.6% and 93.4% | HCT-116 colon 103% and 78.3% | KM12 colon 101% and 94.7%

O=S(=O)(Nc1ccccc1)C1CCCCC1
inactive: T-47D breast 116% and 105% | BT-549 breast 121% | MDA-MB-435 melanoma 107% and 102% | SW-620 colon 106% and 107% | MCF7 breast 94.2% and 104% | HCT-116 colon 99.6% and 107% | HCC-2998 colon 116% and 106% | KM12 colon 106% and 112%

CN(C)CCC(=O)c1ccc(Cl)cc1
inactive: T-47D breast 110% and 97.4% | BT-549 breast 107% and 98.8% | MDA-MB-435 melanoma 113% and 110% | SW-620 colon 103% and 108% | MCF7 breast 90.6% and 86.2% | HCT-116 colon 101% and 102% | HCC-2998 colon 97.3% | KM12 colon 108% and 109%

CN(C)c1ccc2nc3ccc(N)cc3[n+](-c3ccccc3)c2c1
active: T-47D breast -15.1% and 0.414% | MDA-MB-435 melanoma 4.97% and -49.2% | MCF7 breast 3.88% and -17.2% | HCT-116 colon 9.48% and 5.93%
inactive: BT-549 breast 27.5% | HCC-2998 colon 14.6% and 51.9% | KM12 colon 15.7% and 24.2%
20.8% (inactive) and -13.9% (active): SW-620 colon

O=C(/C=C\c1ccnc2ccccc12)c1ccc([N+](=O)[O-])cc1
inactive: T-47D breast 70.3% and 59.3% | BT-549 breast 80.4% and 77.9% | MDA-MB-435 melanoma 93.2% and 46.5% | MCF7 breast 75.8% and 25.4% | HCC-2998 colon 82.7% | KM12 colon 83.3% and 33.1%
active: HCT-116 colon 0.905% and -94%
80.6% (inactive) and 6.55% (active): SW-620 colon

O=[N+]([O-])c1ccc(/C=N\NC(=S)Nc2ccc(F)cc2)cc1
inactive: T-47D breast 94.5% and 88.4% | BT-549 breast 97.9% | MDA-MB-435 melanoma 109% and 101% | SW-620 colon 106% and 94.1% | MCF7 breast 89% and 97.8% | HCT-116 colon 71.7% and 53% | HCC-2998 colon 106% and 87.6% | KM12 colon 98.6% and 81.3%

Cn1c(SSc2ccc(-c3cccnc3)n2C)ccc1-c1cccnc1
inactive: T-47D breast 83.3% and 121% | BT-549 breast 107% and 105% | MDA-MB-435 melanoma 92.8% and 82% | SW-620 colon 62.8% and 11.1% | MCF7 breast 76.4% and 117% | HCT-116 colon 82.3% and 99.2% | HCC-2998 colon 112% and 102% | KM12 colon 98.5% and 95.5%

COc1cc2nc(N3CCC[C@@H](NC(=O)C4COc5ccccc5O4)C3)nc(N)c2cc1OC (stereo partly specified)
inactive: T-47D breast 92.2% and 90.3% | BT-549 breast 107% and 113% | MDA-MB-435 melanoma 96.9% and 99.5% | SW-620 colon 100% and 107% | MCF7 breast 100% and 98.9% | HCT-116 colon 95.9% and 95.2% | HCC-2998 colon 104% and 98.3% | KM12 colon 104% and 103%

CN(C)c1ccc(C(Cc2ccc3ccccc3n2)Cc2ccc3ccccc3n2)cc1
-3.35% (active) and 93.1% (inactive): BT-549 breast
inactive: T-47D breast 34.7% and 74.4% | MDA-MB-435 melanoma 32.7% and 87.1% | SW-620 colon 48.1% and 79.3% | MCF7 breast 40.8% and 68% | HCT-116 colon 15.4% and 51.6% | HCC-2998 colon 35% and 91.1% | KM12 colon 42.1% and 81%

CCN(CC)C(=O)c1cccnc1
inactive: T-47D breast 114% | BT-549 breast 98.5% | MDA-MB-435 melanoma 97.9% | MCF7 breast 108% | HCT-116 colon 105% | HCC-2998 colon 109% | KM12 colon 104%

N#C/C(=C1C=C/C(=N/O)C(Br)=C/1)c1ccccc1
inactive: T-47D breast 37.1% | BT-549 breast 36.2% | SW-620 colon 12.7% | HCC-2998 colon 58.3%
active: MDA-MB-435 melanoma -64.5% | HCT-116 colon -14.7% | KM12 colon -32.6%

CCOC(=O)Nc1nc2ccccc2[nH]1
108% (inactive) and -9.87% (active): HCC-2998 colon
96.1% (inactive) and -30% (active): MDA-MB-435 melanoma
inactive: T-47D breast 110% and 42.1% | BT-549 breast 105% and 11.7% | SW-620 colon 108% and 12% | HCT-116 colon 106% and 23% | KM12 colon 106% and 26.2%

CN1CCN(c2ccc3nc(-c4c(N)c5c(F)cccc5[nH]c4=O)[nH]c3c2)CC1
-66% (active) and 49.3% (inactive): BT-549 breast
inactive: T-47D breast 71.6% and 64.4% | MDA-MB-435 melanoma 26.6% and 16.1% | SW-620 colon 14.3% and 15.8% | MCF7 breast 14.8% and 14.7% | KM12 colon 12.8% and 13.7%
19.1% (inactive) and 3.86% (active): HCT-116 colon

COc1ccccc1NC(=O)OCC#CCOC(=O)Nc1ccccc1OC
inactive: T-47D breast 96.7% and 89.2% | BT-549 breast 91% | MDA-MB-435 melanoma 95.2% and 75.5% | SW-620 colon 102% and 90.2% | HCT-116 colon 99.9% and 87.4% | HCC-2998 colon 103% and 104% | KM12 colon 108% and 91.2%

Cc1ccc(S(=O)(=O)NCN2C(=O)c3ccccc3C2=O)cc1
inactive: T-47D breast 110% | BT-549 breast 101% | MDA-MB-435 melanoma 111% | SW-620 colon 108% | HCT-116 colon 98.5% | HCC-2998 colon 99.4% | KM12 colon 110%

Cn1c(=O)n(-c2ccc(C(C)(C)C#N)cc2)c2c3cc(-c4cnc5ccccc5c4)ccc3ncc21
inactive: HCT-116 colon 16.8% and 13%
active: T-47D breast -12.2% and -4.13% | BT-549 breast -8.12% and -14.5% | MDA-MB-435 melanoma 2.94% and 5.92% | SW-620 colon 8% and 3.15% | MCF7 breast 4.64% and -3.88% | KM12 colon 3.33% and -9.75%

CC(=O)Nc1cc(S(=O)(=O)O)cc2cc(S(=O)(=O)O)c(N=Nc3ccccc3)c(O)c12
inactive: T-47D breast 109% and 85.9% | BT-549 breast 107% and 117% | MDA-MB-435 melanoma 108% and 112% | SW-620 colon 104% and 102% | HCT-116 colon 93.2% and 123% | HCC-2998 colon 99.6% and 99.1% | KM12 colon 107% and 106%

COc1ccc(Cn2c(NCCN=C(N)N)nc(=O)n(Cc3ccc(F)cc3)c2=O)cc1
inactive: T-47D breast 91.4% and 87.7% | BT-549 breast 86.9% and 70.2% | MDA-MB-435 melanoma 100% and 109% | SW-620 colon 101% and 95.1% | HCT-116 colon 88.7% and 98.3% | HCC-2998 colon 104% and 102% | KM12 colon 114% and 106%

Nc1n[nH]c(=S)n1-c1ccc(Cl)cc1
inactive: T-47D breast 97.6% | BT-549 breast 92.5% | MDA-MB-435 melanoma 112% | SW-620 colon 97% | MCF7 breast 90.8% | HCT-116 colon 95.4% | KM12 colon 103%
